From PubChem BioAssay AID2391 (Southern Research Specialized Biocontainment Screening …, 2010)
Where “and” joins values, the source holds several entries; their conditions need not be identical. Identical values can stand only once. In all, about 310,000 compounds went through this assay and about 410 (0.13%) were called active. Not shown: some 2% with an inconclusive outcome. No rule for the calls is given here. The list is a sample of the results. Results with a measured potency or affinity are listed apart.

Assay: RSV antiviral activity via CPE protection, HEp-2 cells, primary 10 µM value included (AID 2391)
Settings: RSV-induced CPE inhibition, at 10 µM, hits give high values

CPE inhibition, inactive:
O=C(NN=C1c2ccccc2-c2ccccc21)c1ccccn1 1.09%
COc1ccc(OC)c(/C(C)=N/Nc2ccc(C(=O)O)cc2)c1 0.2%
COc1ccc(/C(C)=N/Nc2ccc(C(=O)O)cc2)c(OC)c1 1.98%
CCN(CC)CCOc1ccc2c(c1)C(=NNC(=O)c1ccccn1)c1cc(OCCN(CC)CC)ccc1-2 -1.74%
COc1ccc2[nH]c(C)c(C(=O)CN3CCN(C/C=C/c4ccccc4)CC3)c2c1 4.44%
CC(C)C1Cc2c(sc3c2c(=O)n(-c2ccccc2)c2n[nH]c(=S)n32)CO1 (stereo not drawn) 2.95%
CC(/C=N/NC(=O)c1cc(-c2ccc(C)o2)[nH]n1)=C\c1ccccc1 0.3%
COc1cccc(NC(=O)NCCCCc2ccccc2)c1 6.21%
Cc1cc(C(C)(C)C)c(O)c(C(C)(C)C)c1 -0.15%
CC(C)(C)c1ccc(O)c(O)c1 3.31%
NNC(=O)c1csc(-c2cccc(C(F)(F)F)c2)n1 9.01%
O=C(c1cc(Br)ccc1OC(F)F)N1CCN2CCCC2C1 (stereo not drawn) 0.87%
CCn1ncc(/C=C/C(=O)Nc2c(C)nn(Cc3ccc(Cl)cc3Cl)c2C)c1C 0.17%
O=C(O)/C=C/c1ccc(O)c(O)c1 0.47%
O=C(/C=C/c1ccc(O)c(O)c1)O[C@@H]1C[C@](O)(C(=O)O)C[C@@H](O)[C@H]1O 39.5% and 4.56%
COc1cc(OC)cc(C(=O)NC(=S)N2CCCCC2c2cccnc2)c1 (stereo not drawn) -0.07%
CCN1CCN(c2ccc(S(=O)(=O)N3CCCCC3)cc2NC(=O)CC(C)c2ccccc2)CC1 (stereo not drawn) -2.47%
Cc1ccsc1C(=O)OCC(=O)NC1CCCCC1C (stereo not drawn) 1.57%
CC1CN(C(C)C)C(C)CC1OC(=O)c1ccccc1 (stereo not drawn) -0.34%
COC(=O)c1ccc(COn2c(=O)c(C)[n+]([O-])c3ccccc32)cc1 2.27%
O=C(COc1ccc(Br)cc1Cl)NNC(=O)c1ccccc1 -0.21%
O=c1[nH]c(COc2ccc(Cl)cc2Cl)nc2ccccc12 20.4%
Cc1nc2c(C)cccn2c(=O)c1NC(=O)c1ccc2c(c1)OCO2 -0.9%
COc1cccc(CN(C(=O)c2ccccc2)C2CCS(=O)(=O)C2)c1 (stereo not drawn) 1.28%
N#CC(c1ccccc1)c1cccc(Cl)n1 (stereo not drawn) -0.33%
COc1ccc(C(=O)N2CC(c3ccccc3)CC2=O)cc1 (stereo not drawn) 1.75%
O=C1CC(c2ccccc2)CN1C(=O)c1ccccc1 (stereo not drawn) 0.02%
Cc1c(C(=O)N2CCC(C)CC2)sc2ncn(CC(=O)N3CCC(C)CC3)c(=O)c12 3.53%
Cc1ccc(-c2nnn(CC(=O)N(CC(=O)NC3CCCC3)c3ccc(F)cc3)n2)o1 2.25%
CC1Cc2ccccc2N1S(=O)(=O)c1cccc(C(=O)NCCCO)c1 (stereo not drawn) -0.32%
Nc1scn[n+]1Cc1cccc2cccnc12 19.5%
Cc1cc(C[n+]2cc(Br)ccc2N)c2ncccc2c1 81%
Cc1cc(C[n+]2ncsc2N)c2ncccc2c1 18.8%
Nc1ccc(Cl)c[n+]1Cc1cccc2cccnc12 50.2%
CCCC(=O)OC1CC(C)N(C(=O)c2ccccc2)c2ccc(C)cc21 (stereo not drawn) 7.5%
COc1ccc(CCNC(=O)COc2cc(C)cc3oc(=O)cc(C)c23)cc1 2.6%
Cc1c(-c2ccccc2)nc2ccccc2c1C(=O)O 0.81%
Cc1c(-c2ccccc2Cl)nc2ccccc2c1C(=O)O 1.54%
NC(=O)CC(NC(=O)Cc1ccc(Br)cc1)c1ccc(NCCN2CCCC2)c([N+](=O)[O-])c1 (stereo not drawn) 0.07%
CC(Oc1ccc(Cl)cc1Cl)C(=O)NNC(=O)C(=O)N1CCCC1 (stereo not drawn) 7.07%
COC(=O)NNC(=O)C(C)Oc1ccc(Cl)cc1Cl (stereo not drawn) 0.74%
COc1ccc(C(=O)OCCc2ccc(O)cc2)cc1 1.11%
COc1ccc(CCn2c(C)cc(C(=O)COC(=O)c3ccc(NC(=O)CC#N)cc3)c2C)cc1 4.94%
Cc1cc(-c2cc(C(=O)NCc3ccccc3)on2)nc(S(C)(=O)=O)n1 2.46%
Cc1ccccc1N(C(=O)CNC(=O)c1ccco1)C(C(=O)NC1CCCCC1)c1ccncc1 (stereo not drawn) 0.97%
CC(=O)NCCNC(=O)c1ccc(Cn2c(=O)[nH]c3ccsc3c2=O)cc1 0.58%
O=S(=O)(Nc1ccc(-c2ccc(N3CCOCC3)nn2)cc1)c1cc(Cl)ccc1Cl 1.29%
O=[N+]([O-])c1ccc(Cl)c(S(=O)(=O)Nc2ccc(-c3ccc(N4CCOCC4)nn3)cc2)c1 0.86%
Cc1ccc([N+](=O)[O-])cc1S(=O)(=O)Nc1cccc(-c2ccc(N3CCOCC3)nn2)c1 30.8%
O=[N+]([O-])c1ccc(Cl)c(S(=O)(=O)Nc2cccc(-c3ccc(N4CCCC4)nn3)c2)c1 55%
COc1ccccc1OCCn1ccnc1 0.82%
O=C(CC1C(=O)NCCN1Cc1cccc(Oc2ccccc2)c1)NCCn1cccn1 (stereo not drawn) 1.61%
CCn1ncc(CNC(=O)C2(C)CC2(Cl)Cl)c1C (stereo not drawn) 2.51%
O=C(O)/C=C/C(=O)NCCC(c1ccccc1)c1ccccc1 -0.16%
O=C(Nc1ccccc1)Nc1ccc(NC(=O)c2ccccc2O)cc1 1.31%
O=C(Nc1cccnc1)c1ccc(Cl)c(S(=O)(=O)N2CCCCC2)c1 10.1%
CCOc1cc(/C=C/c2cc(C(=O)O)c3ccccc3n2)ccc1OC 4.82%
COc1cc(/C=C/c2cc(C(=O)O)c3ccccc3n2)cc(OC)c1O -0.63%
COc1ccc(C2NC(=O)NC(C)=C2C(C)=O)cc1 (stereo not drawn) 2.63%
Cc1cc(Nc2ccccc2)nc(-c2ccccc2O)n1 21.2%
Cc1cc(Nc2ccc(Cl)cc2)nc(-c2ccccc2O)n1 14.1%
C[C@H]1CCC(=O)N(CCSc2ccc(Br)cc2)CC1 0.08%
CC(C)(C)c1n[nH]c2c1CCCC2 3.59%
COc1ccc2c(c1)Cc1sc(NC(=O)c3cccs3)nc1-2 7.1%
COc1ccc2c(c1)-c1nc(NC(=O)c3ccco3)sc1CC2 45.2%
Cc1nnc(SCC(=O)N2CCc3ccccc3C2)n1-c1ccccc1 2.35%
Cc1cc(C)c(NC(=O)CSc2nc3ccccc3c(=O)n2CCCN2CCOCC2)c(C)c1 -0.42%
COc1ccc(CNC(=O)C(C)Sc2nc3ccccc3c(=O)n2CCCN2CCOCC2)cc1 (stereo not drawn) -1.12%
C/C(N)=C(/C#N)C(=O)COC(=O)C(NS(=O)(=O)c1ccc(Cl)cc1)C(C)O (stereo not drawn) 0.82%
Cc1cc(C(=O)N2CCCC(N3CCN(c4cccc(Cl)c4)CC3)C2)nn1C (stereo not drawn) -0.33%
Cc1ccc(OCCCn2ccnc2)cc1C 0.08%
COc1cc(N)c(Cl)cc1C(=O)OCC(=O)Nc1cccnc1Cl 0.52%
COc1cc2c(cc1OC)[C@H](C)N(C(=O)CSc1nc(O)c(C(C)C)c(=O)[nH]1)CC2 0.69%
O=C(/C=C/c1ccc(OCCCF)cc1)N1CCOCC1 2.87%
O=C(/C=C/c1c(F)cccc1Cl)N1CCOCC1 0.12%
Cc1cc(C)n(-c2ccc(C(=O)OCC(=O)NCc3ccc(F)cc3)cc2)n1 0.92%
Cc1nc(-c2noc(-c3cccc(Cl)c3)n2)c(C(F)(F)F)o1 1.74%
CC(C(=O)N1CCc2ccccc21)n1cccc1 (stereo not drawn) 1.93%
CC(Nc1ccc2c(c1)OCCO2)C(=O)N1CCc2ccccc21 (stereo not drawn) 3.03%
CCOc1ccc(Br)cc1S(=O)(=O)Nc1ccc(C(=O)OCC(=O)Nc2ccc(C#N)cc2)cc1 2.94%
O=C(NC1CCN(S(=O)(=O)c2cccc(Cl)c2)CC1)C1CCCCC1 1.22%
CCOc1ccc(S(=O)(=O)NCCC(=O)Nc2nnc(C)s2)cc1 1.74%
CCCOc1ccc(N2C(=O)CC(N(CCc3ccc(OC)cc3)C(=O)c3ccccc3)C2=O)cc1 (stereo not drawn) 3.8%
CCCOc1ccc(N2C(=O)CC(N(Cc3ccccc3)N=O)C2=O)cc1 (stereo not drawn) -0.02%
N#C/C(=C\c1ccccc1O)C(=O)Nc1ccccn1 9.95%
COc1cc(/C=N/NC(=O)COc2c(C)cc([N+](=O)[O-])cc2C)ccc1OC(=O)c1ccccc1Br 5.39%
Cc1cc([N+](=O)[O-])cc(C)c1OCC(=O)N/N=C/c1ccc(OC(=O)c2ccccc2)cc1 10.1%
COc1cc(-n2c(=O)c3ccccc3n(Cc3cc(=O)n4ccccc4n3)c2=O)cc(OC)c1OC 2%
CCOc1ccc(-n2c(=O)c3sccc3n(Cc3ccc(C)cc3)c2=O)cc1 2.63%
Cc1ccc(-n2c(=O)c3c4c(sc3n(Cc3cc(=O)n5ccccc5n3)c2=O)CCC4)cc1C 9.89%
Cc1sc2c(c1C)c(=O)n(-c1ccc(Cl)cc1)c(=O)n2Cc1cc(=O)n2ccccc2n1 8.46%
Cc1ccc(-n2c(=O)c3c(C)c(C)sc3n(Cc3cc(=O)n4ccccc4n3)c2=O)cc1C 11.6%
O=c1c2sccc2nc(SCc2cc(=O)n3ccccc3n2)n1Cc1ccccn1 0.36%
